The subject of experiment [1] is Vero E6 infected with SARS-CoV-2. The experiment in a line: morphology score (similarity to uninfected cells); higher = more like uninfected cells. To be noted: 24 h.
Experiment [2] shares this test system. Kind of experiment: SARS-CoV-2 infection rate relative to infected DMSO; higher = more infection, active = 60 or less. To be noted: 24 h.

SMILES strings stand for the structures.

The source of these data is the supplement of paper PMC13380429.

`O=C1C(=C(O)/C=C/c2ccc(O)cc2)C(=O)[C@@](O)([C@@H]2O[C@H](CO)[C@@H](O)[C@H](O)[C@H]2O)C(=O)[C@H]1[C@@H]1O[C@H](CO)[C@@H](O)[C@H](O)[C@H]1O` (10 µM): in experiment [1], the morphology score amounted to 0.0573. In addition, the SARS-CoV-2 infection rate in experiment [2] is 104% (inactive).

In experiment [1], `O=C(O)Cn1nnc(-c2cc(N3CCC(Oc4cc(F)ccc4Br)CC3)no2)n1` (10 µM) registered a morphology score of 0.00994. For the same compound, the SARS-CoV-2 infection rate in experiment [2] is 104% (inactive).

In the case of `CC(C)(NS(=O)(=O)c1ccc(Oc2ccc(F)cc2)cc1)C(=O)NO` (10 µM), the morphology score in experiment [1] worked out at 0.193. The SARS-CoV-2 infection rate in experiment [2] was 99% (inactive).

As to `Cc1cccc(C)c1-n1c(=O)c2cnc(Nc3ccc(N4CCN(C)CC4)cc3)nc2n2c3ccccc3nc12` (0.833333 µM), in experiment [1], the morphology score is -0.0551. For the same compound, the SARS-CoV-2 infection rate in experiment [2] is 104% (inactive).

For `COc1ccc(-c2ccc3ncc4c(c3c2)n(-c2ccc(N3CCNCC3)c(C(F)(F)F)c2)c(=O)n4C)cn1` (0.833333 µM), the morphology score in experiment [1] is 0.115. The SARS-CoV-2 infection rate in experiment [2] was 104% (inactive).

As to `CCCCCCCCCCCCCCCCCCCCCC(=O)Nc1ccn([C@@H]2O[C@H](CO)[C@@H](O)[C@@H]2O)c(=O)n1` [enocitabine] (10 µM), the morphology score in experiment [1] stood at 0.135. Besides, in experiment [2], the SARS-CoV-2 infection rate is 94.5% (inactive).

Turning to `C[C@]12CC[C@@H]3c4ccc(O)cc4CC[C@H]3[C@@H]1CC[C@@H]2OC(=O)CCC1CCCC1` [estradiol-cypionate] (10 µM), in experiment [1], the morphology score is -0.002. Besides, the SARS-CoV-2 infection rate in experiment [2] was 99% (inactive).

Consider `CCCN1CCO[C@@H]2c3cc(O)ccc3OC[C@H]21` (10 µM), for which the morphology score in experiment [1] was 0.173. In experiment [2], the SARS-CoV-2 infection rate is 87% (inactive).

For `CCCCCCCC/C=C\CCCCCCCC(=O)NCCO` [oleoylethanolamide] (10 µM), in experiment [1], the morphology score worked out at 0.0636. In addition, the SARS-CoV-2 infection rate in experiment [2] is 102% (inactive).

`CCCCCCc1ccc(O)cc1O.Nc1c2ccccc2nc2ccccc12` [acrisorcin] (0.833333 µM): the morphology score in experiment [1] worked out at 0.293. The SARS-CoV-2 infection rate in experiment [2] was 97% (inactive).

Regarding `CC(C)C(=O)Oc1ccc(CO)cc1[C@H](CCN(C(C)C)C(C)C)c1ccccc1` [fesoterodine] (10 µM), the morphology score in experiment [1] is 0.096. For the same compound, the SARS-CoV-2 infection rate in experiment [2] was 108% (inactive).

Turning to `CC1(C)Cc2c(-c3ccccc3)c(-c3ccc(Cl)cc3)c(CC(=O)O)n2C1` [licofelone] (10 µM), the morphology score in experiment [1] was 0.31. Also, the SARS-CoV-2 infection rate in experiment [2] is 105% (inactive).

Regarding `NC(=O)[C@@H](CCC(F)(F)F)N(Cc1ccc(-c2ncon2)cc1F)S(=O)(=O)c1ccc(Cl)cc1` [avagacestat] (10 µM), the morphology score in experiment [1] was found to be 0.0806. Also, the SARS-CoV-2 infection rate in experiment [2] is 108% (inactive).

In experiment [1], `N=C1N[C@H]2[C@H](CS[C@H]2CCCCC(=O)O)N1` [2-iminobiotin] (10 µM) gave a morphology score of 0.0808. For the same compound, the SARS-CoV-2 infection rate in experiment [2] is 99% (inactive).

Turning to `CCOC(=O)[C@H](CCc1ccccc1)N[C@@H](C)C(=O)N1CCC[C@H]1C(=O)O` [enalapril] (10 µM), the morphology score in experiment [1] was found to be 0.198. In addition, the SARS-CoV-2 infection rate in experiment [2] is 96.5% (inactive).

Take `CNC(=O)c1c(C)oc2cc(Oc3ncnc4cc(OC)c(OC)cc34)ccc12` [fruquintinib] (10 µM): the morphology score in experiment [1] was 0.0139. Moreover, in experiment [2], the SARS-CoV-2 infection rate is 110% (inactive).

In experiment [1], `CN1Cc2ccccc2[C@@H]2c3cccc4[nH]cc(c34)C[C@H]21` (10 µM) came in with a morphology score of 0.609. Also, the SARS-CoV-2 infection rate in experiment [2] is 95.5% (inactive).

In experiment [1], `CNCC[C@@H](Oc1ccccc1C)c1ccccc1` [atomoxetine] (10 µM) had a morphology score of 0.0668. For the same compound, the SARS-CoV-2 infection rate in experiment [2] is 102% (inactive).

`CC(C)(N)c1nc(-c2ccc(OC(F)(F)F)cc2)c[nH]1` (10 µM): in experiment [1], the morphology score was found to be 0.0118. Besides, the SARS-CoV-2 infection rate in experiment [2] is 103% (inactive).

`O=C(N[C@H]1CN2CCC1CC2)c1ccc(Cl)cc1` (10 µM) gave a morphology score in experiment [1] of -0.0585. Besides, in experiment [2], the SARS-CoV-2 infection rate was 99.5% (inactive).

In experiment [1], `C[N+](C)(C)NCCC(=O)O` [meldonium] (10 µM) registered a morphology score of 0.253. In addition, the SARS-CoV-2 infection rate in experiment [2] is 88.5% (inactive).

On to `O=C(OOC(=O)c1ccccc1)c1ccccc1` [benzoyl-peroxide] (10 µM), for which, in experiment [1], the morphology score was -0.0426. In experiment [2], the SARS-CoV-2 infection rate was 97.5% (inactive).

Compound `COc1cc2c(Nc3ccc(Cl)c(Cl)c3F)ncnc2cc1OC[C@@H]1C[C@@H]2CN(C)C[C@@H]2C1` (10 µM) yielded a morphology score in experiment [1] of -0.291. Also, in experiment [2], the SARS-CoV-2 infection rate is 120% (inactive).

As to `C=C1/C(=C\C=C2/CCC[C@]3(C)[C@@H]([C@H](C)/C=C/[C@H](C)C(C)(C)O)CC[C@@H]23)C[C@@H](O)C[C@@H]1O` [ercalcitriol] (10 µM), in experiment [1], the morphology score came out at 0.0324. The SARS-CoV-2 infection rate in experiment [2] is 97.5% (inactive).

`COc1ccc(C(=O)Nc2c(Cl)cncc2Cl)cc1OC1CCCC1` [piclamilast] (10 µM): the morphology score in experiment [1] came to 0.363. The SARS-CoV-2 infection rate in experiment [2] was 107% (inactive).

Consider `CC(=O)N(c1onc(C)c1C)S(=O)(=O)c1ccc(N)cc1` [sulfisoxazole-acetyl] (10 µM), for which, in experiment [1], the morphology score was 0.179. In addition, the SARS-CoV-2 infection rate in experiment [2] is 91% (inactive).

In turn, `CCCCc1nc(-c2ccc(OCCCN(CC)CC)cc2)cn1-c1ccc(Oc2ccc(Cl)cc2)cc1` [azeliragon] (0.833333 µM) yielded a morphology score in experiment [1] of 0.129. Also, the SARS-CoV-2 infection rate in experiment [2] was 93% (inactive).

`Clc1cccc(Cl)c1CSc1nnc(-c2cnccn2)s1` [yoda-1] (10 µM) came in with a morphology score in experiment [1] of 0.286. Also, the SARS-CoV-2 infection rate in experiment [2] was 89% (inactive).

For `O=C(O)C(=O)c1cn(Cc2ccccc2)c2ccc(-c3ccc(OC(F)(F)F)cc3)cc12` [tiplaxtinin] (10 µM), the morphology score in experiment [1] was 0.0476. In addition, the SARS-CoV-2 infection rate in experiment [2] was 106% (inactive).

In turn, `Clc1cccc(-n2nnnc2NCc2ccccc2Oc2ccccn2)c1Cl` (10 µM) yielded a morphology score in experiment [1] of -0.0586. Besides, the SARS-CoV-2 infection rate in experiment [2] was 110% (inactive).

`CC[C@@H]1C(=O)N(C)c2cnc(Nc3ccc(C(=O)N[C@H]4CC[C@H](N5CCN(CC6CC6)CC5)CC4)cc3OC)nc2N1C(C)C` [volasertib] (10 µM) had a morphology score in experiment [1] of -0.314. Also, the SARS-CoV-2 infection rate in experiment [2] was 104% (inactive).
